Screening data (PubChem)
TEAD-YAP block – TEAD-YAP interaction inhibition; hit rate 1.4% among 640,000; inhibition, % at 9.12 µM; AID 1259422; HEK-TIYL cells, TEAD-Gal4/YAP UAS-luciferase luminescence; in the data active = inhibition above about 32%
GPR151 activ – human GPR151 activation. hit rate 1% among 650,000. PathHunter beta-arrestin GPR151 cells, luminescence. Q8TDV0. activation, % at 11.2 µM; in the data active = activation above about 4.9%
Target sequence (Q8TDV0 whole entry, looked up): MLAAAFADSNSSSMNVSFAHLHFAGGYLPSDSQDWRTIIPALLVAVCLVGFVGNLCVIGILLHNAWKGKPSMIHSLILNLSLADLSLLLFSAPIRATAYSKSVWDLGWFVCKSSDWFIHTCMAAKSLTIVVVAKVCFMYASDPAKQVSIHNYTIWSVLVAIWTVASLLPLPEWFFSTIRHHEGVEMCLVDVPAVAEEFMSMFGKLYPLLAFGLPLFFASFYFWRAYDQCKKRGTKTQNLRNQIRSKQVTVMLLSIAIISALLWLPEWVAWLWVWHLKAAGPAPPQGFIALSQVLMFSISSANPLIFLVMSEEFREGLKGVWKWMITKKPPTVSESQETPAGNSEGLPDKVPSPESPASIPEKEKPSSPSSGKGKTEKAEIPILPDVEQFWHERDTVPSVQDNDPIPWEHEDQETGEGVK
MITF primary – human MITF inhibition, primary screen; O75030; AlphaScreen MITF homodimerization, bead proximity signal; inhibition, % at 2.6 µM; hit rate 0.91% among 650,000; AID 1259374; in the data active = inhibition above about 50%
FBW7 activator – human FBW7 E3 ligase activation, primary screen; AlphaScreen FBW7–phospho-cyclin E peptide binding, activator screen; normalized activity (activation), % at 26.1 µM; hit rate 0.13% among 650,000; in the data active = normalized activity above about 1.9%;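 note: purified mutant Fbw7 with reduced substrate affinity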
GPR151 confirm – human GPR151 activation, confirmation screen; activation, % at 11.2 µM; AID 1508609; GPR151 PathHunter beta-arrestin cells, luminescence, 90 min; % of EA-reagent control over plate median; 6,700 tested, under 10 active; shares compounds with GPR151 activ;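 active = mean percent activation across replicates above the confirmation screen cutoff of 4.91%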
GPR119 ag – counter-screen for GPR151 activators: effect on human GPR119 | activation, % at 11.2 µM | GPR119 PathHunter beta-arrestin cells, luminescence, 90 min; 0 = compound-well median, 100 = enzyme-acceptor control | hit rate 0.3% among 6,700 | shares compounds with GPR151 activ | AID 1508611;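 active = mean percent activation in the counterscreen above 29.09%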;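 note: counterscreen on off-target GPR119 to flag nonselective hits from the GPR151 activator screen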
Of the large screens only hits and unclear results are named; the others gave an inactive call (follow-up assays come after a bar, where shown). The list is not random: actives were taken first. Their share in the collection is about 3.4%.

CC(C)N(CCNc1nc(-c2ccc(C(=O)NC3CC3)cc2)nc2c1ncn2-c1ccccc1)C(C)C	none
COCCCN1C(=O)/C(=C/c2ccc(C)cc2)SC1=S	none
COC(=O)c1ccc(CN(c2ccccc2)S(=O)(=O)c2ccccc2)cc1	none
Cc1[nH]c2ccccc2c1/C=N/Nc1ccccc1[N+](=O)[O-]	GPR151 activ 6.9 | GPR151 confirm inactive | GPR119 ag inactive
CC(C)c1nnc(C2CCN(S(=O)(=O)/C=C/c3ccccc3)CC2)o1	none
CC1CN(c2ncnc(N)c2[N+](=O)[O-])CC(C)O1 (stereo unspecified)	none
CC(=O)Nc1ccc(N2CCOCC2)cc1	none
CC(=O)c1c(C)[nH]c(C(=O)Nc2nc3c(C)cc(C)cc3s2)c1C	GPR151 activ 5.9 | GPR151 confirm inactive | GPR119 ag inactive
CCc1cccc(NC(=O)C2CCCC2)c1	GPR151 activ 10.1 | GPR151 confirm inactive | GPR119 ag inactive
O=C(NCCCN1CCOCC1)/C(=C/c1ccc(-c2cccc(C(F)(F)F)c2)o1)NC(=O)c1ccc(Cl)cc1	GPR151 activ 9.4 | GPR151 confirm inactive | GPR119 ag inactive
Cc1cccn2c(CNCCSc3nccn3C)c(C(=O)N3CCCCC3)nc12	none
N#Cc1c(NC(=O)CCc2ccccc2)sc2c1CCCCCC2	none
O=C(CN1CC(=O)N2CCCC2C1=O)NCCc1ccc(Cl)cc1 (stereo unspecified)	GPR151 activ 7.8 | GPR151 confirm inactive | GPR119 ag inactive
O=C(NN=C1CCCCC1)C(O)(c1ccccc1)c1ccccc1	GPR151 activ 9.9 | GPR151 confirm inactive | GPR119 ag inactive
CC(C)N(CCNc1nc(Nc2ccccn2)nc2c1ncn2C1CCCCC1)C(C)C	GPR151 activ 6.4 | GPR151 confirm inactive | GPR119 ag inactive
CCOC(=O)C1=C(C)N=c2s/c(=C\c3cc(Br)c(O)c(OC)c3)c(=O)n2C1c1ccc(OC)cc1 (stereo unspecified)	none
COc1ccccc1-n1c(-c2ccc(NS(C)(=O)=O)cc2)n[nH]c1=S	GPR151 activ 6.5 | GPR151 confirm inactive | GPR119 ag inactive
CCOc1ccc(-c2cccc(NC(=O)COc3ccc(C(=O)c4ccccc4)cc3)c2)nn1	GPR151 activ 7.3 | GPR151 confirm inactive | GPR119 ag inactive
O=C(c1cnn(-c2ccccc2)n1)N1CCN(c2cc(N3CCCCC3)ncn2)CC1	none
CC(=O)N1CCc2c(sc(NC(=O)Cc3ccccc3)c2C(N)=O)C1	GPR151 activ 5.3 | GPR151 confirm inactive | GPR119 ag inactive
COC(=O)c1ccc(NC(=O)CSc2nnc(NC(C)=O)s2)cc1	GPR151 activ 6.4 | GPR151 confirm inactive | GPR119 ag inactive
O=c1c2c(-c3ccccc3)csc2nc2c3ccccc3c(NCCO)nn12	none
Cc1ccoc1C(=O)NCC1Cc2cc(-c3cnccn3)cc(Cl)c2O1 (stereo unspecified)	none
Cc1ncc(CO)c(C2N(C)c3ccccc3N2C)c1O	none
c1ccc(CSC2=NCCS2)cc1	none
O=C(NCc1ccccc1)c1ccc2nc(N3CCc4ccccc4C3)sc2c1	GPR151 activ 5.6 | GPR151 confirm inactive | GPR119 ag inactive
CCOc1cc(C=C2C(=O)c3ccccc3C2=O)ccc1OC(C)=O	GPR151 activ 10.2 | GPR151 confirm inactive | GPR119 ag inactive
O=C(NC1CCCCC1O)c1ccccc1C(F)(F)F (stereo unspecified)	GPR151 activ 9.2 | GPR151 confirm inactive | GPR119 ag inactive
CCOCC(=O)Nc1cc([N+](=O)[O-])ccc1C	GPR151 activ 6.2 | GPR151 confirm inactive | GPR119 ag inactive
Cc1ccc(OCCOc2ccc(Oc3nc(N(C)C)nc(N(C)C)n3)nn2)cc1	GPR151 activ 5.3 | GPR151 confirm inactive | GPR119 ag inactive
CC(=C/c1ccccc1)/C=N/NC(=O)c1ccccn1	none
COc1ccc2c(c1)O/C(=C\c1ccc(OC)c(OC)c1)C2=O	GPR151 activ 5.5 | GPR151 confirm inactive | GPR119 ag inactive
N#Cc1c(N)nc2c(c1-c1ccsc1)CCCC2	GPR151 activ 5.0 | GPR151 confirm inactive | GPR119 ag inactive
C=C1c2cc(OC)ccc2NC(=O)N1CC	GPR151 activ 5.5 | GPR151 confirm inactive | GPR119 ag inactive
COc1cc(OC)c(OC)cc1CN1CCN(C(C)C)C(CCO)C1 (stereo unspecified)	none
C=CCc1ccc(OC)c(OCc2ccccc2)c1	none
Cc1cc(C)n2nc(SCC(=O)Nc3c(C)nn(-c4ccccc4)c3C)nc2n1	GPR151 activ 5.4 | GPR151 confirm inactive | GPR119 ag inactive
CN(C)c1cccc(C(=O)OCC(=O)c2cc3ccccc3o2)c1	GPR151 activ 5.2 | GPR151 confirm inactive | GPR119 ag inactive
CCOC(=O)c1c(NC(=O)CN(C)C)sc2c1CC(C)(C)NC2(C)C	none
O=C(NCCCN1CCCC1=O)c1cncc(-c2ccc(N3CCOCC3)nc2)c1	none
O=C(CCc1nc2ncccc2c(=O)n1Cc1ccccc1)NCc1ccccc1Cl	none
COc1ccccc1OCC(=O)Nc1ccc(S(=O)(=O)NC(C)=O)cc1	GPR151 activ 16 | GPR151 confirm inactive | GPR119 ag inactive
CCNc1nc(NCCN2CCOCC2)c2ncn(-c3ccsc3)c2n1	TEAD-YAP block 33.5, GPR151 activ 6.5 | GPR151 confirm inactive | GPR119 ag inactive
CCCCN(c1ccccc1)c1ncnc(N)c1[N+](=O)[O-]	none
Cn1c(CC(=O)NN)nc2ccccc21	GPR151 activ 6.2 | GPR151 confirm inactive | GPR119 ag inactive
CCC(C)C(=O)N1CCC(n2nccc2NC(=O)Nc2cccc(F)c2)CC1 (stereo unspecified)	GPR151 activ 6.6 | GPR151 confirm inactive | GPR119 ag inactive
COc1cc(OC)c(OC)cc1CN1CCN(C(=O)c2cccc(Cl)c2)CC1	none
O=C(NNc1cccc(C(F)(F)F)c1)C(F)(F)F	none
O=[N+]([O-])c1c(Nc2ccc(Br)cc2F)ccc2nonc12	GPR151 activ 5.0 | GPR151 confirm inactive | GPR119 ag inactive
Cc1cc(=O)[nH]c(SCc2cccc(Oc3ccccc3)c2)n1	none
COc1ccccc1NC(=O)C(=O)NC(C)C	none
CCNc1nc(C)cc(NCc2cccnc2)n1	none
COc1ccc(/C=C(\NC(=O)c2ccc(OCC(C)C)cc2)C(=O)NCCc2c(C)[nH]c3ccccc23)cc1	none
Cc1cc2ncn(C(=O)c3c(-c4ccccc4)noc3C)c2cc1C	none
